{
  "source": "PubChem BioAssay",
  "note": "Several values for one entry are separate records, joined by “and”; a condition that tells them apart may be missing. Equal values may be shown once.",
  "data": [
    {"assay": "sensitizers of A549 cells to miR-34 induction, primary screen, imaging, A549 dox-inducible miR-34, nuclei and caspase counts (AID 1347080); further: test concentration not given here", "conditions": "A549 miR-34 inducible, Hoechst nuclei count, 48 h; measured here: total cells with miR-34 induction; stronger effect = lower value", "values": [
      {"smiles": "CC[C@]1(O)CC2CN(CCc3c([nH]c4ccccc34)[C@@](C(=O)OC)(c3cc4c(cc3OC)N(C)[C@H]3[C@@](O)(C(=O)OC)[C@H](OC(C)=O)[C@]5(CC)C=CCN6CC[C@]43[C@@H]65)C2)C1", "note": "(stereo partly specified)", "cell count": "1730 and 1930"},
      {"smiles": "C[C@]12CCC3c4ccc(O)cc4CCC3C1CCC2=O", "note": "(stereo partly specified)", "cell count": 10400},
      {"smiles": "OC[C@@H](O)[C@@H](O)[C@H](O)[C@@H](O)CO", "cell count": 11500},
      {"smiles": "COC(=O)/C=C/C(=O)OC", "cell count": 7550},
      {"smiles": "C=CC[C@@H]1/C=C(\\C)C[C@H](C)C[C@H](OC)[C@H]2O[C@@](O)(C(=O)C(=O)N3CCCC[C@H]3C(=O)O[C@H](/C(C)=C/[C@@H]3CC[C@@H](O)[C@H](OC)C3)[C@H](C)[C@@H](O)CC1=O)[C@H](C)C[C@@H]2OC", "cell count": "4360 and 8620"},
      {"smiles": "CC(=O)OCC(=O)[C@@]1(O)CCC2C3CCC4=CC(=O)C=C[C@]4(C)[C@@]3(Cl)[C@@H](Cl)C[C@@]21C", "note": "(stereo partly specified)", "cell count": 6210},
      {"smiles": "N#C[C@@H]1C[C@@H]2C[C@@H]2N1C(=O)[C@@H](N)C12CC3CC(CC(O)(C3)C1)C2", "cell count": 8720},
      {"smiles": "Cc1coc2c1C(=O)C(=O)c1c-2ccc2c1CCCC2(C)C", "cell count": "934 and 1820 and 2140"},
      {"smiles": "O=C1c2c(O)cccc2[C@@H](O[C@@H]2O[C@H](CO)[C@H](O)[C@@H](O)[C@H]2O)c2cc(CO)cc(O)c21", "cell count": 8450},
      {"smiles": "OC(c1cc(C(F)(F)F)nc2c(C(F)(F)F)cccc12)C1CCCCN1", "note": "(stereo unspecified)", "cell count": "3010 and 11200"},
      {"smiles": "CCCCS(=N)(=O)CCC(N)C(=O)O", "note": "(stereo unspecified)", "cell count": 9560},
      {"smiles": "Nc1nc(N)c2nc(CNc3ccc(C(=O)NC(CCC(=O)O)C(=O)O)cc3)cnc2n1", "note": "(stereo unspecified)", "cell count": 2740},
      {"smiles": "N#CC(c1ccc(Cl)cc1)c1c(Cl)cc(-n2ncc(=O)[nH]c2=O)cc1Cl", "note": "(stereo unspecified)", "cell count": "7450 and 8470"},
      {"smiles": "Cc1cc(=O)c(C(=O)N[C@@H](C(=O)N[C@@H]2C(=O)N3C(C(=O)O)=C(CSc4nnnn4C)CSC23)c2ccc(O)cc2)c[nH]1", "note": "(stereo partly specified)", "cell count": 8940},
      {"smiles": "COc1ccc2nc3cc(Cl)ccc3c(Nc3cc(CN4CCCC4)c(O)c(CN4CCCC4)c3)c2n1", "cell count": 2320},
      {"smiles": "CC1=C(C(=O)O)N2C(=O)[C@@H](NC(=O)C(N)c3ccccc3)[C@H]2SC1", "note": "(stereo partly specified)", "cell count": "10100 and 11100"},
      {"smiles": "CC1CC2C3CCC4=CC(=O)C=C[C@]4(C)[C@@]3(F)[C@@H](O)C[C@]2(C)[C@@]1(O)C(=O)CO", "note": "(stereo partly specified)", "cell count": 7510},
      {"smiles": "CC(C)(CO)[C@@H](O)C(=O)NCCC(=O)O", "cell count": "9860 and 12000 and 9850"},
      {"smiles": "CN1C(C(=O)Nc2ccccn2)=C(O)c2sc(Cl)cc2S1(=O)=O", "cell count": "9030 and 7600"},
      {"smiles": "CC(NCCc1ccc(O)cc1)C(O)c1ccc(O)cc1", "note": "(stereo unspecified)", "cell count": 12000},
      {"smiles": "Cc1cc2nc3c(=O)[nH]c(=O)nc-3n(C[C@@H](O)[C@@H](O)[C@@H](O)COP(=O)(O)O)c2cc1C", "cell count": 8530},
      {"smiles": "CN[C@@H]1[C@H](O[C@H]2[C@H](O[C@@H]3[C@@H](O)[C@H](O)[C@@H](N=C(N)N)[C@H](O)[C@H]3N=C(N)N)O[C@@H](C)[C@]2(O)C=O)O[C@@H](CO)[C@H](O)[C@H]1O", "cell count": "7810 and 9380"},
      {"smiles": "CN(C)CC[C@H](c1ccc(Cl)cc1)c1ccccn1", "cell count": 10500},
      {"smiles": "COc1ccc(C2Sc3ccccc3N(CCN(C)C)C(=O)C2OC(C)=O)cc1", "note": "(stereo unspecified)", "cell count": "7800 and 11500"},
      {"smiles": "Cc1c(-c2cnccn2)ssc1=S", "cell count": 9050},
      {"smiles": "Nc1nc(F)nc2c1ncn2[C@@H]1O[C@H](COP(=O)(O)O)[C@@H](O)[C@@H]1O", "cell count": 1570},
      {"smiles": "Cc1cc2nc3c(=O)[nH]c(=O)nc-3n(CC(O)C(O)C(O)CO)c2cc1C", "note": "(stereo unspecified)", "cell count": 12400},
      {"smiles": "NC(=O)c1ncn(C2O[C@H](CO)[C@@H](O)[C@H]2O)c1N", "note": "(stereo partly specified)", "cell count": 9050}
    ]},
    {"assay": "sensitizers of A549 cells to miR-34 induction, primary screen, imaging, A549 dox-inducible miR-34, nuclei and caspase counts (AID 1347080); further: test concentration not given here", "conditions": "A549 miR-34 inducible, Hoechst nuclei count, 48 h; measured here: total cells without miR-34 induction", "values": [
      {"smiles": "CC[C@]1(O)CC2CN(CCc3c([nH]c4ccccc34)[C@@](C(=O)OC)(c3cc4c(cc3OC)N(C)[C@H]3[C@@](O)(C(=O)OC)[C@H](OC(C)=O)[C@]5(CC)C=CCN6CC[C@]43[C@@H]65)C2)C1", "note": "(stereo partly specified)", "cell count": "1530 and 1860"},
      {"smiles": "C[C@]12CCC3c4ccc(O)cc4CCC3C1CCC2=O", "note": "(stereo partly specified)", "cell count": 10300},
      {"smiles": "OC[C@@H](O)[C@@H](O)[C@H](O)[C@@H](O)CO", "cell count": 12200},
      {"smiles": "COC(=O)/C=C/C(=O)OC", "cell count": 7740},
      {"smiles": "C=CC[C@@H]1/C=C(\\C)C[C@H](C)C[C@H](OC)[C@H]2O[C@@](O)(C(=O)C(=O)N3CCCC[C@H]3C(=O)O[C@H](/C(C)=C/[C@@H]3CC[C@@H](O)[C@H](OC)C3)[C@H](C)[C@@H](O)CC1=O)[C@H](C)C[C@@H]2OC", "cell count": "4240 and 9860"},
      {"smiles": "CC(=O)OCC(=O)[C@@]1(O)CCC2C3CCC4=CC(=O)C=C[C@]4(C)[C@@]3(Cl)[C@@H](Cl)C[C@@]21C", "note": "(stereo partly specified)", "cell count": 7190},
      {"smiles": "N#C[C@@H]1C[C@@H]2C[C@@H]2N1C(=O)[C@@H](N)C12CC3CC(CC(O)(C3)C1)C2", "cell count": 9840},
      {"smiles": "Cc1coc2c1C(=O)C(=O)c1c-2ccc2c1CCCC2(C)C", "cell count": "800 and 1570 and 1300"},
      {"smiles": "O=C1c2c(O)cccc2[C@@H](O[C@@H]2O[C@H](CO)[C@H](O)[C@@H](O)[C@H]2O)c2cc(CO)cc(O)c21", "cell count": 9140},
      {"smiles": "OC(c1cc(C(F)(F)F)nc2c(C(F)(F)F)cccc12)C1CCCCN1", "note": "(stereo unspecified)", "cell count": "4250 and 12100"},
      {"smiles": "CCCCS(=N)(=O)CCC(N)C(=O)O", "note": "(stereo unspecified)", "cell count": 9650},
      {"smiles": "Nc1nc(N)c2nc(CNc3ccc(C(=O)NC(CCC(=O)O)C(=O)O)cc3)cnc2n1", "note": "(stereo unspecified)", "cell count": 2230},
      {"smiles": "N#CC(c1ccc(Cl)cc1)c1c(Cl)cc(-n2ncc(=O)[nH]c2=O)cc1Cl", "note": "(stereo unspecified)", "cell count": "8480 and 10000"},
      {"smiles": "Cc1cc(=O)c(C(=O)N[C@@H](C(=O)N[C@@H]2C(=O)N3C(C(=O)O)=C(CSc4nnnn4C)CSC23)c2ccc(O)cc2)c[nH]1", "note": "(stereo partly specified)", "cell count": 9610},
      {"smiles": "COc1ccc2nc3cc(Cl)ccc3c(Nc3cc(CN4CCCC4)c(O)c(CN4CCCC4)c3)c2n1", "cell count": 2290},
      {"smiles": "CC1=C(C(=O)O)N2C(=O)[C@@H](NC(=O)C(N)c3ccccc3)[C@H]2SC1", "note": "(stereo partly specified)", "cell count": "9800 and 13300"},
      {"smiles": "CC1CC2C3CCC4=CC(=O)C=C[C@]4(C)[C@@]3(F)[C@@H](O)C[C@]2(C)[C@@]1(O)C(=O)CO", "note": "(stereo partly specified)", "cell count": 7990},
      {"smiles": "CC(C)(CO)[C@@H](O)C(=O)NCCC(=O)O", "cell count": "10700 and 13800 and 10800"},
      {"smiles": "CN1C(C(=O)Nc2ccccn2)=C(O)c2sc(Cl)cc2S1(=O)=O", "cell count": "9980 and 8730"},
      {"smiles": "CC(NCCc1ccc(O)cc1)C(O)c1ccc(O)cc1", "note": "(stereo unspecified)", "cell count": 12600},
      {"smiles": "Cc1cc2nc3c(=O)[nH]c(=O)nc-3n(C[C@@H](O)[C@@H](O)[C@@H](O)COP(=O)(O)O)c2cc1C", "cell count": 9530},
      {"smiles": "CN[C@@H]1[C@H](O[C@H]2[C@H](O[C@@H]3[C@@H](O)[C@H](O)[C@@H](N=C(N)N)[C@H](O)[C@H]3N=C(N)N)O[C@@H](C)[C@]2(O)C=O)O[C@@H](CO)[C@H](O)[C@H]1O", "cell count": "8360 and 10400"},
      {"smiles": "CN(C)CC[C@H](c1ccc(Cl)cc1)c1ccccn1", "cell count": 12500},
      {"smiles": "COc1ccc(C2Sc3ccccc3N(CCN(C)C)C(=O)C2OC(C)=O)cc1", "note": "(stereo unspecified)", "cell count": "8320 and 13000"},
      {"smiles": "Cc1c(-c2cnccn2)ssc1=S", "cell count": 10300},
      {"smiles": "Nc1nc(F)nc2c1ncn2[C@@H]1O[C@H](COP(=O)(O)O)[C@@H](O)[C@@H]1O", "cell count": 1470},
      {"smiles": "Cc1cc2nc3c(=O)[nH]c(=O)nc-3n(CC(O)C(O)C(O)CO)c2cc1C", "note": "(stereo unspecified)", "cell count": 13100},
      {"smiles": "NC(=O)c1ncn(C2O[C@H](CO)[C@@H](O)[C@H]2O)c1N", "note": "(stereo partly specified)", "cell count": 9660}
    ]}
  ]
}
